# From PubChem BioAssay
# KB-V1 cytotox – KB-V1 MDR subline cytotoxicity; KB-V1 MDR cells viability, CellTiter-Glo, 72 h; Potency, µM (top dose mostly 46.1 µM), actives largely listed as cytotoxic; 3.4% of 400,000 active; AID 1347076; note: % is set by controls: 0 for no effect and ±100 for the full control effect; nearly all actives have a fitted effect of over 60% in size
#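 qHTS viability screen in drug-selected KB-V1 MDR cells: 72 h compound treatment at 37 degrees C, ATP luminescence end point.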
# KB-3-1 cytotox – KB-3-1 parental cell cytotoxicity; Potency, µM (doses to about 46.1 µM), actives largely listed as cytotoxic; AID 1347075; 1.4% of 400,000 active; KB-3-1 viability, CellTiter-Glo ATP luminescence, 72 h; note: % is set by controls: 0 for no effect and ±100 for the full control effect; nearly all actives have a fitted effect of over 60% in size
#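 Screening of KB-3-1 cells (DMEM, 10% FBS, phenol-red free) ran from lowest to highest compound concentration; after 72 h at 37 °C viability was read luminescently and curves fitted.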
# MCF10A rereplic – inducers of DNA re-replication in MCF 10A breast cells; MCF 10A DNA re-replication, Hoechst nuclear intensity, 48 h; Potency, µM (titrated, usually from 46.1 µM), inactives show top-dose activity, positive = re-replication, usual class: activators; 2.9% of 350,000 active; AID 624296; note: % of control where 0% means no effect; nearly all actives have a fitted effect of over 50% in size
# HT1080NT lethal – kills 2HG-producing HT-1080-NT fibrosarcoma cells; 1.6% of 360,000 active; Potency, µM (series often up to 46.1 µM), without a hit: at the highest dose activity, negative = less viability, usual class: cytotoxic; HT-1080-NT fibrosarcoma viability, CellTiter-Glo ATP luminescence, 48 h;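 note: NT is the 2HG producing partner of a matched IDH1 knockdown line; 0% = DMSO-treated cells and -100% = media-only wells without cells; nearly all actives have a fitted effect of over 55% in size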
#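 Compounds were tested in concentration-response format on HT-1080-NT cells for 48 hours at 37 degrees C. Cell viability came from CellTiter-Glo luminescence; curves were classified by r2, response magnitude and activity.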
# SW480 rerep – DNA re-replication induction in SW480 cells | 1.8% of 340,000 active | SW480 DNA re-replication, Hoechst DNA content imaging, 48 h | Potency, µM (series often up to 46.1 µM), without a hit: at the top dose re-replication activation, most hits filed as activators; note: % of control where 0% means no effect; nearly all actives have a fitted effect of over 55% in size
#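 DNA re-replication was detected as more nuclei of elevated Hoechst intensity after 48 hr exposure to compound (23 nL pinned per well of 250 cells).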
# HT1080 IDH1KD tx – kills HT-1080 cells with IDH1 knockdown | 2% of 360,000 active | Potency, µM (highest dose often 46.1 µM), for inactives: top-dose activity, negative = toxicity, hits mostly cytotoxic | AID 686971 | HT-1080 IDH1 knockdown viability, ATP luminescence, 48 h;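 note: 0% = DMSO wells and -100% = cell-free medium wells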
#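 Assay cells: HT-1080 with IDH1 knockdown, 750 per well, RPMI/5% FBS. Exposure: 48 h at 37 °C following 2 h pre-incubation. Read: CellTiter-Glo luminescence; fitted concentration-response, curve class assigned.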
# The depositor's hits bear a star; i = inactive; ? = inconclusive; / = not tested or not shown; [ ] = dose if it differs, or a comment. An excerpt weighted towards active compounds, which were near 7.9% of everything screened. Calls come from the whole dose curve; as a rule, active = well fitted curve in the direction sought with a large enough effect; inconclusive = small, poorly fitted or top-dose-only effect, or another doubt; inactive = no such curve, though single readings can be large; an effect the other way counts as inactive or inconclusive. Potency is the fitted concentration of half-maximal effect.
SMILES,KB-V1 cytotox,KB-3-1 cytotox,MCF10A rereplic,HT1080NT lethal,SW480 rerep,HT1080 IDH1KD tx
CCOC(=O)C(CC)(CC)C(=O)/C=C/c1cccc(Br)c1,?,?,18µM*,?,?,?
COc1ccccc1/C=N/NS(=O)(=O)c1ccccc1,i,i,15%,2%,35%,-9%
COc1cccc(-c2cnc3c(NC=O)cc(-c4cc(C)c(O)c(C)c4)cn23)c1,?,6.5µM*,/,?,/,?
O=C(Nc1cccc(S(=O)(=O)Nc2ccc(Cl)cc2)c1)c1ccc(Cl)nc1,i,?,5%,?,-5%,?
CC1=C(C(=O)N(C)C)CC(CC(=O)NCCCCc2ccccc2)C(=O)N1CCC1=CCCCC1 (configuration not stated),i,i,/,4%,/,12%
CCOC(=O)C(=CNc1ccc(-c2ccco2)c(Cl)c1)C(=O)OCC,i,i,21µM*,-1%,18%,0%
O=C1OCCN1C(=O)[C@H]1[C@H](c2ccc([N+](=O)[O-])cc2)C(c2ccccc2)=NN1c1ccccc1,i,i,3%,-10%,-6%,-27%
O=C(CN1c2ccccc2Sc2ccccc21)NNC(=S)Nc1ccc(Cl)cc1Cl,13µM*,21µM*,?,?,0%,?
Cc1ccc2[nH]c(CN3CCC(CO)(CC4CCCCO4)CC3)c(C)c2c1 (configuration not stated),?,i,3%,?,2%,13µM*
COc1cc(C(C)=O)ccc1OCC(=O)Nc1cc(C)on1,?,i,4%,0%,-7%,13%
CC[N+](CC)(CC)c1ccc(/C=C/c2ccnc3ccccc23)cc1,?,0.58µM*,/,/,/,/
Cc1ccc(NC(=S)NNC(=S)Nc2ccc(C)cc2C)cc1,4.6µM*,1µM*,21%,-30%,26%,-21%
CC(=O)c1ccc(OCc2cc(C(=O)N3CCC(c4ccncc4)CC3)no2)cc1,i,i,?,18µM*,-19%,23µM*
COc1ccc(-c2ccc(=O)n(CC(=O)NC3CCc4ccccc43)n2)cc1OC (configuration not stated),?,i,-10%,11%,-24%,9%
BrC(/C=C\c1ccccc1)=N/Nc1nc(N2CCOCC2)nc(N2CCOCC2)n1,i,i,10µM*,?,?,?
Cc1ccc(C(=O)Nc2cccc3[nH]c(C(F)(F)F)nc23)cc1,18µM*,16µM*,?,?,25%,-40%
CCCc1ccc(OCC(O)CN2CCCC2)cc1 (configuration not stated),i,i,15µM*,-18%,-2%,-19%
Cc1sc2ncnc(SCC(=O)N3CCC(c4noc5ccc(F)cc45)CC3)c2c1C,10µM*,i,-2%,0%,-12%,0%
Cc1ccc2c(c1)N(CC(=O)OC(CC(C)C)C(=O)NC1CCCC1)C(=O)CO2 (configuration not stated),3.7µM*,i,?,5%,2%,-22%
O=C(c1ccc(CS(=O)(=O)c2cccc(C(F)(F)F)c2)o1)N1CCN(c2ccccn2)CC1,18µM*,i,?,1%,1%,-4%
CCC(C(=O)N1CCN(S(C)(=O)=O)CC1)c1ccccc1 (configuration not stated),i,i,0%,12%,3%,-3%
Cc1cccc(SCC(=O)Nc2ccccc2[N+](=O)[O-])c1,i,i,5%,9%,5%,-4%
Cc1ccc(C(=O)Cn2c(C(=O)/C=C/c3ccccc3)nc3ccccc32)cc1,13µM*,?,23µM*,?,?,?
CC1=CC(=O)N(c2cccc(C(F)(F)F)c2)C1c1ccc(Cl)cc1 (configuration not stated),15µM*,i,?,-17%,23%,-28%
N#Cc1ccc(Oc2ccc(/C=N/O)cn2)cc1,i,i,2%,-1%,-5%,5%
SMILES,KB-V1 cytotox,KB-3-1 cytotox,MCF10A rereplic,HT1080NT lethal,SW480 rerep,HT1080 IDH1KD tx
Cc1ccc(CNC(=O)C(=O)NCC2CCCN2S(=O)(=O)c2cccs2)cc1 (configuration not stated),9.2µM*,i,6%,7%,-1%,22%
COc1ccc2oc(C(=O)OCC(=O)N3CCCCC3C)c(C)c2c1 (configuration not stated),21µM*,i,1%,2%,-4%,-3%
O=C1/C(=C\c2ccc(O)cc2)SC(=S)N1Cc1ccccc1,i,i,12%,?,?,23µM*
COc1cccc(NC(=S)NC(=O)/C=C/c2ccco2)c1,?,?,?,21µM*,?,6.5µM*
CCOc1ccccc1NC(=O)COC(=O)c1nc2nccc(C)n2n1,i,i,0%,20%,?,6%
COc1ccc(CN2C(=O)[C@@H]3Cc4c([nH]c5ccccc45)C(C)(C)N3C2=O)cc1,?,18µM*,14%,/,-6%,/
CCN(Cc1ccccc1)C(=O)c1cc2c(s1)-c1c(C)cccc1OC2,i,i,/,/,/,/
O=C(CCOc1ccccc1)Nc1cccc(S(=O)(=O)Nc2ccccc2Cl)c1,?,i,?,-3%,4%,-4%
Cc1ccc(CN2CCSc3ccc(C(=O)NCCCN4CCOCC4)cc32)cc1,i,i,?,-12%,-3%,?
NCCc1c(C(=O)O)[nH]c2ccc([N+](=O)[O-])cc12,10µM*,?,1%,2%,0%,25%
CCN(CC)C(=O)CCCSc1nnc(Nc2ccccc2F)s1,?,i,-1%,8%,-5%,4%
CCCNC(=O)C(Cc1cccc(OC)c1)NC(=O)c1ccc(C#N)cc1 (configuration not stated),i,i,0%,?,-6%,13%
CC(C)OCCCn1c(=N)c(C(N)=S)cc2c(=O)n3ccccc3nc21,?,i,9.2µM*,6%,5.8µM*,4%
O=C(NCc1csc2ccc(Cl)cc12)Nc1cccc2ccccc12,i,i,0%,3%,-11%[9.22 µM],4%
COCCNC(=S)N1CCN(c2nc(-c3ccccc3)cs2)CC1,i,i,1%,?,-10%,-6%
CCOC(=O)c1[nH]c2ccc(C)cc2c1NC(=O)CN1CCCCC1,i,i,17%,-6%,3%,-4%
COc1cccc(-c2nn(C)c3sc(C(=O)NCCc4ccc(Cl)cc4)cc23)c1,i,i,/,/,/,/
